# Assay results taken from PubChem BioAssay (NCATS).
# Records with an inconclusive call do not appear. Entries that show only a call come without a potency. Active and inactive are the calls of the source. Unless noted, the call rests on the fitted dose curve; in most records, active means well fitted curve in the direction sought with a large enough effect; inconclusive means small, poorly fitted or top-dose-only effect, or another doubt; inactive means no such curve, though single readings can be large; an effect the other way counts as inactive or inconclusive.
# Experiments:
# [1] = Cell Viability - LYMP2-002 (AID 977);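 further: series mostly up to about 92 µM; compound exposure lasted 24 h at 37 °C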
# Method in brief: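 Human lymphoblastoid cells, 2500/well, complete medium; 5 h 37 C settle; compound 24 h 37 C; CellTiter-Glo, 30 min RT; luminescence. Decrease in ATP = cytotoxicity; AC50 via Hill equation.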
# [2] = Cell Viability - LYMP2-006 (AID 978); further: series mostly up to about 92 µM; nearly all actives have a fitted effect of over 60% in size
# Method in brief: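 Concentration-dependent loss of intracellular ATP in a human lymphoblastoid line after 24 hr treatment at 37 C was measured by CellTiter-Glo luminescence, with AC50 values obtained from standard Hill-equation modelling.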
# [3] = Cell Viability - LYMP2-007 (AID 979);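 further: cells exposed to compound for 24 h before reading; nearly all actives have a fitted effect of over 60% in size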
# Method in brief: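 Measured via luciferase-based ATP quantitation: lymphoblastoid cells, 24 hr compound exposure at 37 C, AC50 from Hill fits.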
# [4] = Cell Viability - LYMP2-008 (AID 980); further: nearly all actives have a fitted effect of over 60% in size
# Method in brief: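 Measured: ATP-dependent luminescence, proportional to viable cell number, in human lymphoblastoid cells treated 24 hr with compound in complete culture medium. Values are AC50s from Hill-equation modelling of qHTS titrations.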
# [5] = Cell Viability - LYMP2-010 (AID 981); further: nearly all actives have a fitted effect of over 55% in size
# Method in brief: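 This 24 hr viability screen uses LYMP2-010 lymphoblastoid cells, quantifies ATP via luciferase luminescence, and derives AC50 from Hill fits of qHTS concentration-response data.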
# [6] = Cell Viability - LYMP2-012 (AID 982);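 further: cellular ATP by luciferase luminescence where a drop means cytotoxicity; cells exposed to compound for one day before reading; nearly all actives have a fitted effect of over 55% in size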
# [7] = Cell Viability - LYMP2-016 (AID 984); further: nearly all actives have a fitted effect of over 55% in size
# Method in brief: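 Acute toxicity in a Coriell human lymphoblastoid line is scored as loss of intracellular ATP over 24 h of treatment in complete medium. CellTiter-Glo signal is fitted across concentrations with the Hill equation to give AC50.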
# [8] = Cell Viability - LYMP2-018 (AID 985); further: nearly all actives have a fitted effect of over 50% in size
# Method in brief: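 In this qHTS viability assay, cells are treated for 24 hr and cellular ATP is quantified by luciferase-based luminescence, with tetraoctylammonium bromide as positive control.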
# [9] = Cell Viability - LYMP2-020 (AID 986); further: series mostly up to about 92 µM; nearly all actives have a fitted effect of over 55% in size
# Method in brief: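 Cells at 2500 per well receive a 24 hr compound exposure at 37 C. Viability is measured as ATP-dependent luciferase luminescence, with AC50 modeled from qHTS concentration-response curves.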
# [10] = Cell Viability - LYMP2-022 (AID 987); further: nearly all actives have a fitted effect of over 55% in size
# Method in brief: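 In this qHTS cytotoxicity screen, compound titrations were incubated 24 hr at 37 C with human lymphoblastoid cells in complete medium. Luciferase-based ATP luminescence provided the viability signal.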
# [11] = Cell Viability - LYMP2-024 (AID 988); further: nearly all actives have a fitted effect of over 60% in size
# Method in brief: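 Cells at 2500 per well received compound for 24 hr after a 5 hr settling period. Viability was scored by CellTiter-Glo luminescence, with AC50 from Hill fits.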
# [12] = Cell Viability - LYMP2-026 (AID 989); further: nearly all actives have a fitted effect of over 50% in size
# Method in brief: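 Acute toxicity screen in complete culture medium, with 24 hr compound exposure at 37 C. Viability read as cellular ATP via luciferase reaction, with tetraoctylammonium bromide (6.4pM to 92 uM) as positive control.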
# [13] = Cell Viability - LYMP1-002 - Assay at 24 hr (AID 993)
# Method in brief: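 Viability was judged from intracellular ATP using a luciferase read-out, following a 24-hour compound incubation at 37 C of lymphoblastoid cells seeded at 2500 per well. Concentration-response data were fitted to the Hill equation for AC50.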
# [14] = Cell Viability - LYMP1-002 - Assay at 40 hr (AID 994); further: nearly all actives have a fitted effect of over 60% in size
# Method in brief: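 Concentration-dependent ATP loss after 40 hr treatment at 37 C defined toxicity; AC50 values were obtained by fitting the standard Hill equation.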
# [15] = qHTS Assay for Identification of Small Molecule Inducers of Hypoxia Response (AID 2120; active means well fitted curve in the direction sought with a large enough effect in the signal ratio, with a control signal flat, not every such curve was filed as active; the % refers to the signal ratio)
# Method in brief: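 HRE-bla ME-180, 2500 cells/well, 0.5% dialyzed FBS medium; cpd titration, 17 h 37 degrees C; CCF4 2.5 h RT; Ex 405, Em 460/530 ratio -> %Activity, AC50.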
# [16] = molecular target: Ubiquitin carboxyl-terminal hydrolase 1 (Homo sapiens) (UniProt O94782); assay: Inhibitors of USP1/UAF1: Pilot qHTS (AID 504865);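 further: rhodamine fluorescence freed from ubiquitin-rhodamine substrate followed over time; top concentration of the series differs between compounds; nearly all actives have a fitted effect of over 35% in size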
# Sequence of Ubiquitin carboxyl-terminal hydrolase 1 (Homo sapiens) (O94782 whole entry, looked up): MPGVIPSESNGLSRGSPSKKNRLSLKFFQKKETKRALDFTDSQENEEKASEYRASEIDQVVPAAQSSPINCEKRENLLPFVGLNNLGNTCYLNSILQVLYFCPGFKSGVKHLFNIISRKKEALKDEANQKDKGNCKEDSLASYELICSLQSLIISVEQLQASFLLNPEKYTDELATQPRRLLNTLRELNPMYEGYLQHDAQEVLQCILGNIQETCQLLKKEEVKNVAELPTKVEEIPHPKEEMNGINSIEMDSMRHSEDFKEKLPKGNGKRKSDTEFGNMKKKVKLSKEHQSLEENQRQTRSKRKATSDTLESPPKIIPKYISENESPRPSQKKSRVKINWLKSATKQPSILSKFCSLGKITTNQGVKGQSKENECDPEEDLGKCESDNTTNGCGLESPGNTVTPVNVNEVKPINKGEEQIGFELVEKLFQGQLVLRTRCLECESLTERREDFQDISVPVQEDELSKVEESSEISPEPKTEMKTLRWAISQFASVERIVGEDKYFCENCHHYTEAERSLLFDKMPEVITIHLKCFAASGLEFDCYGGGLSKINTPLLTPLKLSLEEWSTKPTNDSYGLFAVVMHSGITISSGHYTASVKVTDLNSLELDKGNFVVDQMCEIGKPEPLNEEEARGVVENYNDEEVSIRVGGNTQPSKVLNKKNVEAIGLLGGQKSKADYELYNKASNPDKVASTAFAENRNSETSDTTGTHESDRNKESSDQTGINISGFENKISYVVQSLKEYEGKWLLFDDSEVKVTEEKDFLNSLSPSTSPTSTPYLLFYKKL
# Method in brief: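 Kinetic fluorescence assay: 1nM USP1/UAF1, 15 min compound preincubation, then 150nM Ub-Rho; 480/540 nm.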
# [17] = molecular target: Estrogen receptor (Homo sapiens) (UniProt P03372); assay: qHTS assay for small molecule antagonists of estrogen receptor alpha signaling (AID 588513; active means well fitted curve in the direction sought with a large enough effect in the signal ratio, with a control signal flat, not every such curve was filed as active; the % refers to the signal ratio)
# Method in brief: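 Cells were plated at 5000/well and incubated 4 h at 37 C. Compounds were added as 1:2 dilution series, duplicates. 17-beta-estradiol (0.5nM final) was added for 18 h before CCF4 detection.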
# [18] = molecular target: Androgen receptor (Homo sapiens) (UniProt P10275); assay: qHTS assay for small molecule antagonists of androgen receptor signaling (AID 588516; active means well fitted curve in the direction sought with a large enough effect in the signal ratio, with a control signal flat, not every such curve was filed as active; the % refers to the signal ratio)
# Sequence of Androgen receptor (Homo sapiens) (P10275 whole entry, looked up): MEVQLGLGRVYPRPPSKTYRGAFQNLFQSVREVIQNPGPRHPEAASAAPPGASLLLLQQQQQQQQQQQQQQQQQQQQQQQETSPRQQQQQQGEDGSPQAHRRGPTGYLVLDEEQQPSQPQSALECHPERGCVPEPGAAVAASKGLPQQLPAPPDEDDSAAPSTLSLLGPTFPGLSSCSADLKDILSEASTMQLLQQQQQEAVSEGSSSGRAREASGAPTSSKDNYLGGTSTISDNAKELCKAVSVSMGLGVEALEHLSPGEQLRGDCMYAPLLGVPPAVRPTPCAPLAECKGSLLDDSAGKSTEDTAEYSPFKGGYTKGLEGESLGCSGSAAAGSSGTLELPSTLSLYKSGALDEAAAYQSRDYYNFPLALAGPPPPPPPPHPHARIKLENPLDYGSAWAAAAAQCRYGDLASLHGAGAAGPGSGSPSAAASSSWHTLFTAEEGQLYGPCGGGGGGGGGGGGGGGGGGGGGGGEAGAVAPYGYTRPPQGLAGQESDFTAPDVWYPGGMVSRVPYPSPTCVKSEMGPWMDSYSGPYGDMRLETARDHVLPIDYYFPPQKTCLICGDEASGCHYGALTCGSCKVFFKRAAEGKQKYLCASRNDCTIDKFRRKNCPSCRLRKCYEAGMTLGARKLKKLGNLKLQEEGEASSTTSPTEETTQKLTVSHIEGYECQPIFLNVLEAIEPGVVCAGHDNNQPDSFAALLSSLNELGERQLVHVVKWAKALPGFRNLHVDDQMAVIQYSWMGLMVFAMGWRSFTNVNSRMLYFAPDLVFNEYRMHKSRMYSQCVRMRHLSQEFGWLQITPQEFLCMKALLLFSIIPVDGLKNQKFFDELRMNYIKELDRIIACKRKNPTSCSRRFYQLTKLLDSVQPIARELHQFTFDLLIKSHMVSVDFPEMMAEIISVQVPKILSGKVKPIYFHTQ
# Method in brief: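 Antagonist-mode qHTS: inhibition of R1881 (10 nM)-driven beta-lactamase expression in GripTite HEK 293 cells is measured after 16 h; values are Hill-derived IC50s normalized between R1881 and DMSO wells.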
# [19] = molecular target: Peroxisome proliferator-activated receptor gamma (Homo sapiens) (UniProt P37231); assay: qHTS assay for small molecule agonists of peroxisome proliferator-activated receptor gamma signaling (AID 588536; active means well fitted curve in the direction sought with a large enough effect in the signal ratio, with a control signal flat, not every such curve was filed as active; the % refers to the signal ratio)
# Sequence of Peroxisome proliferator-activated receptor gamma (Homo sapiens) (P37231 whole entry, looked up): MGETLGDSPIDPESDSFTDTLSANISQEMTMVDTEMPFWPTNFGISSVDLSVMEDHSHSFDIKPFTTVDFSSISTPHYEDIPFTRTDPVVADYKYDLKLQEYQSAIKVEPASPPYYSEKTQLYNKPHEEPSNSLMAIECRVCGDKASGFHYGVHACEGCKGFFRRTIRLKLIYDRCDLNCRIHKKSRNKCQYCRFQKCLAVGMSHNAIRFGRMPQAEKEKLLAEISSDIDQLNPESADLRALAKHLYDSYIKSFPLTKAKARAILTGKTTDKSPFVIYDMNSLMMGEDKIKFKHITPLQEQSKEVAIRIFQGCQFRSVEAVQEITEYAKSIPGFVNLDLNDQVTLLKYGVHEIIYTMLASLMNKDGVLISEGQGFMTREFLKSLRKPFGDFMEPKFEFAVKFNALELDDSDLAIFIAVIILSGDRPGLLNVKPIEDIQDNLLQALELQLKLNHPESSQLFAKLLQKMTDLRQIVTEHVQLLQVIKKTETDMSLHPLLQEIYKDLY
# Method in brief: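 Cells were plated and held 6–6.5 h at 37 C, then compounds were added as a titration series. After a further 16 h, CCF4 dye was loaded for 2 h at room temperature and emission at 460/530 nm recorded.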
# [20] = molecular target: Peroxisome proliferator-activated receptor gamma (Homo sapiens) (UniProt P37231); assay: qHTS assay for small molecule antagonists of peroxisome proliferator-activated receptor gamma signaling (AID 588537; active means well fitted inhibition curve with a large enough effect in the signal ratio, with a control signal flat, not every such curve was filed as active; the % refers to the signal ratio;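 further: reporter cells co-stimulated with 50 nM rosiglitazone agonist during compound treatment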)
# Method in brief: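 Read-out: CCF4 fluorescence (ex 405, em 460/530 nm) after 2 h at RT. Cells were HEK293 carrying a UAS-bla reporter and treated 16 h at 37 C with compound plus rosiglitazone (50 nM final). Normalized to rosiglitazone and DMSO.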
# [21] = qHTS assay for small molecule agonists of retinoid X receptor alpha signaling (AID 588544; calls by dose curve); details: HEK293T RXRa-UAS-bla, beta-lactamase reporter, 18 h; 530 nm emission
# [22] = molecular target: Retinoic acid receptor RXR-alpha (Homo sapiens) (UniProt P19793); assay: as above
# Sequence of Retinoic acid receptor RXR-alpha (Homo sapiens) (P19793 whole entry, looked up): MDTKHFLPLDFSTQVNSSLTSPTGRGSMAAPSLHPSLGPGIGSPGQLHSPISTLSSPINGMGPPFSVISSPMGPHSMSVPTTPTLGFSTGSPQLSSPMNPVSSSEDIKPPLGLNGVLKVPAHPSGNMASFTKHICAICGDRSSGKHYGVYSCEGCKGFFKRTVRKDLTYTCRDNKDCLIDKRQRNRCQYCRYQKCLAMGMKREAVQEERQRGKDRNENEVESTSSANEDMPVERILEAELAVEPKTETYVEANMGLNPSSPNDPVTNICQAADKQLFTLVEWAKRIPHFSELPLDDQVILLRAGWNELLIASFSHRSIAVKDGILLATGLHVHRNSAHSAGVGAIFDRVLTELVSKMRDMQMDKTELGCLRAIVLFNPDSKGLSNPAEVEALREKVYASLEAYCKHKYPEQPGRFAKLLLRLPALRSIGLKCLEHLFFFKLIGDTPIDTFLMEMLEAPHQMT
# [23] = qHTS assay for small molecule antagonists of retinoid X receptor alpha signaling (AID 588546; active means well fitted inhibition curve with a large enough effect in the signal ratio, with a control signal flat, not every such curve was filed as active; the % refers to the signal ratio;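 further: cells stimulated with 9-cis-retinoic acid as agonist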); details: HEK293T RXRa-UAS-bla, beta-lactamase ratio, antagonist mode; measured here: W530 green channel, cytotoxicity proxy
# Method in brief: (§1)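 Beta-lactamase reporter inhibition, read as CCF4 fluorescence ratio (ex 405, em 460/530 nm) after 2 h at RT. HEK293T UAS-bla cells, 2500/well, were stimulated with 9-cis-RA at 500 or 100 nM final alongside test compound for 18 h at 37 C.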
# [24] = molecular target: Retinoic acid receptor RXR-alpha (Homo sapiens) (UniProt P19793); assay: as above; details: HEK293T RXRa-UAS-bla, beta-lactamase ratio, antagonist mode
# Method in brief: as §1
# [25] = molecular target: Voltage-gated inwardly rectifying potassium channel KCNH2 (Homo sapiens) (UniProt Q12809); assay: qHTS Assay for Small Molecule Inhibitors of the Human hERG Channel Activity (AID 588834);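 further: U2OS cells transduced with hERG by BacMam; top concentration of the series differs between compounds; lower thallium flux fluorescence means stronger hERG block; nearly all actives have a fitted effect of over 50% in size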
# Sequence of Voltage-gated inwardly rectifying potassium channel KCNH2 (Homo sapiens) (Q12809 whole entry, looked up): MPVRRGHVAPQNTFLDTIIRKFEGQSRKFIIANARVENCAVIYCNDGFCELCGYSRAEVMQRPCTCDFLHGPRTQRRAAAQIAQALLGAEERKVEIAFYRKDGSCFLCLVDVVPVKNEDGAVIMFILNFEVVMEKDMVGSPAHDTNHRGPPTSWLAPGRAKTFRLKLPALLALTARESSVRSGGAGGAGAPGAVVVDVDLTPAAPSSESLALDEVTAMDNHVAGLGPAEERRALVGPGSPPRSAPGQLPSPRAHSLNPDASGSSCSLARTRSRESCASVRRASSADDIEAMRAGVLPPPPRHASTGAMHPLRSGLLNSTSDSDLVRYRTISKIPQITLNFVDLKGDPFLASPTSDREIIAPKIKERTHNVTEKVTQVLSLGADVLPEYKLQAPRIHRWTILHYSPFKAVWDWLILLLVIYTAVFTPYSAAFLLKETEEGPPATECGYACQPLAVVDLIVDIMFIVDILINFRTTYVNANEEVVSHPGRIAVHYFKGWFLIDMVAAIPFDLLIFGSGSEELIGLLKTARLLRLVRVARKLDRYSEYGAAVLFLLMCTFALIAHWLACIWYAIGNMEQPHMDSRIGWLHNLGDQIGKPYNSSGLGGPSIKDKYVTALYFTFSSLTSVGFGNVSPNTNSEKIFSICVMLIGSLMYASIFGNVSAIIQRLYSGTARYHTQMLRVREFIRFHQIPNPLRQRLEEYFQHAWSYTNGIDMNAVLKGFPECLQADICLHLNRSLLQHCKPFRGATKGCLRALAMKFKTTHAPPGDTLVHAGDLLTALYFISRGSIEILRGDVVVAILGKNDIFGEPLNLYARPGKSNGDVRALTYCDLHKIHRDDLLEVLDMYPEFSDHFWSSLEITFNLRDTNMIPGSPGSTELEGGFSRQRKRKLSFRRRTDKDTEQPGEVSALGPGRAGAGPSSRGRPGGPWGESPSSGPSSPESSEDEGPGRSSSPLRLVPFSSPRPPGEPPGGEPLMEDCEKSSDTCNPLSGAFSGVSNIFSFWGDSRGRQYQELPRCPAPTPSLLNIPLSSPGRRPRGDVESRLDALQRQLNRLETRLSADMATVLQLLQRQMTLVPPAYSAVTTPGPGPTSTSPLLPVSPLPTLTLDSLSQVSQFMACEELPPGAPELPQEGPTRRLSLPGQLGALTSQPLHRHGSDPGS
# Method in brief: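 Cells were infected with hERG-BacMam virus for 4 hrs at room temperature, grown overnight, then seeded at 2000/well. After dye loading and roughly 10 min compound treatment, thallium influx was triggered and fluorescence recorded.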
# [26] = qHTS assay for small molecule agonists of the antioxidant response element (ARE) signaling pathway (AID 651741; active means well fitted activation curve with a large enough effect in the signal ratio; the % refers to the signal ratio; further: potency means the concentration at half of the fitted maximal effect)
# Method in brief: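 HepG2 ARE-bla reporter cells, 2,000/well; 5 h settle at 37 C/5% CO2; compound pin transfer (23 nL, DMSO); 16 h at 37 C; LiveBLAzer B/G FRET substrate, 2 h RT; fluorescence intensity read.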
# [27] = qHTS assay for small molecule activators of the p53 signaling pathway (AID 651743; active means well fitted activation curve with a large enough effect in the signal ratio, not every such curve was filed as active; the % refers to the signal ratio; further: series mostly up to about 92 µM); details: HCT-116 p53RE-bla, beta-lactamase FRET ratio, 16 h; activation: stronger effect = higher value
# Method in brief: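 Reporter: beta-lactamase driven by p53 response elements, stably integrated in HCT-116 cells. Cells seeded at 4,000/well, 5 h preincubation, compound (DMSO) 16 h at 37 C; B/G FRET substrate 2 h RT; fluorescence intensity read.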
# [28] = qHTS assay for small molecule activators of the nuclear factor-kappa B (NF-kB) signaling pathway (AID 651749; active means well fitted activation curve with a large enough effect in the signal ratio; the % refers to the signal ratio; further: series mostly up to about 77 µM); details: NF-kB-bla ME-180 cells, beta-lactamase FRET ratio, 16 h; stronger effect = higher value
# Method in brief: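 NF-kB-bla ME-180 cells, 2,000/well; 23 nL compound or DMSO pinned; 16 hr, 37C/5% CO2; beta-lactamase FRET read-out.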
# [29] = qHTS assay for small molecule disruptors of the mitochondrial membrane potential - 5 hr assay (AID 651755; calls by dose curve; further: potency means the concentration at half of the fitted maximal effect; nearly all actives have a fitted effect of over 40% in size)
# Method in brief: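 Read-out: ratiometric Mito-MPS fluorescence, green monomer (ex 490/em 535) vs red mitochondrial aggregate (ex 540/em 590). HepG2 cells treated 5 hr at 37C before 30 min dye loading.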
# [30] = molecular target: Tumor necrosis factor (Homo sapiens) (UniProt P01375); assay: qHTS assay to identify small molecules that stimulate Tumor Necrosis Factor-alpha (TNF-alpha) secretion (AID 651757; active means well fitted curve in the direction sought with a large enough effect in the signal ratio; the % refers to the signal ratio)
# Sequence of Tumor necrosis factor (Homo sapiens) (P01375 whole entry, looked up): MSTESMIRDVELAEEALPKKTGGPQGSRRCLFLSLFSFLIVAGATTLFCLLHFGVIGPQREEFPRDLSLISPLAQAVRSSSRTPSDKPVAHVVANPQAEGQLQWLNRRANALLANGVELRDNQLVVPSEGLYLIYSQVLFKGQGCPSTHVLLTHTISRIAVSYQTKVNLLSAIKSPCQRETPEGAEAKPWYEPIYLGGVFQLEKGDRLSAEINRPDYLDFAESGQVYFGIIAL
# Method in brief: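 Using 3000 THP-1 cells per well, compounds and controls were applied for 17 hrs at 37 C. Detection followed with two labeled anti-TNF-alpha antibodies (cryptate donor, XL665 acceptor) for 3 hr at room temperature, measured by TR-FRET.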
# [31] = qHTS assay to identify small molecules that stimulate interleukin-8 (IL-8) secretion (AID 651758; active means well fitted activation curve with a large enough effect in the signal ratio; the % refers to the signal ratio)
# Method in brief: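 Compounds are added to THP-1 cells (2000 per well) and left 16 hrs at 37 C. A labeled anti-IL-8 antibody pair is then added, and IL-8 secretion is measured by time-resolved FRET after 1-3 hrs at room temperature.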
# [32] = qHTS assay for environmental chemicals that activate the Aryl hydrocarbon Receptor (AhR) signaling pathway (AID 651777); details: 1A2-DRE human hepatoma cells, luciferase, 24 h; activation: stronger effect = higher value; further: nearly all actives have a fitted effect of over 15% in size
# Method in brief: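 Human hepatoma 1A2-DRE cells stably carrying a DRE/CYP1A2 promoter–luciferase reporter, 1,200 cells/well, exposed to compound 24 hr at 37 C. Luciferase read by One-Glo luminescence after 30 min at room temperature; increased signal marks AhR activation.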
# [33] = molecular target: Nuclear receptor ROR-gamma (Homo sapiens) (UniProt P51449); assay: qHTS assay for small molecule antagonists of the retinoid-related orphan receptor gamma (ROR-gamma) signaling pathway (AID 651802)
# Sequence of Nuclear receptor ROR-gamma (Homo sapiens) (P51449 whole entry, looked up): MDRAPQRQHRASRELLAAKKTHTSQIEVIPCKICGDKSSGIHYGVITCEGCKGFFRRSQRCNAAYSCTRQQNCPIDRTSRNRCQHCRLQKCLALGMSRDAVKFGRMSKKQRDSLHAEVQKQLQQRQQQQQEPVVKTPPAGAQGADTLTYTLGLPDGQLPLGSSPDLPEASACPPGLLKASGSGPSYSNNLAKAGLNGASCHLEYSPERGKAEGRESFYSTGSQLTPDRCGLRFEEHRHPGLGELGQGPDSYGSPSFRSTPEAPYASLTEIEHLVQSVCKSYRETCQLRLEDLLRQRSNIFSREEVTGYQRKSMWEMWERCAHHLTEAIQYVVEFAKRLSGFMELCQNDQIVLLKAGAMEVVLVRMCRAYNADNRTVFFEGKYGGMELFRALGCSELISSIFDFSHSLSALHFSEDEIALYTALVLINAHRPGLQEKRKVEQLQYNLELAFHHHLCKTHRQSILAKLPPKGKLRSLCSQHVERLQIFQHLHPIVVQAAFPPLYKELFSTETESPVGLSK
# Method in brief: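 Doxycycline-induced reporter activity in engineered CHO cells (TET-inducible ROR, RORE-LUC) was measured by luminescence after 16hr compound exposure at 37C.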
# [34] = qHTS assay for small molecule agonists of the antioxidant response element (ARE) signaling pathway measured by Nrf2-dependant transcriptional activity (AID 720636; active means well fitted curve in the direction sought with a large enough effect in the repeat runs; an effect the other way counts as inactive or inconclusive)
# Method in brief: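 ARE-luc HepG2 cells carrying an Nrf2-responsive luciferase reporter, in medium with 1% dialyzed FBS, exposed to compound for 16 hr at 37 C, 5% CO2. Luminescence read 30 min after ONE-Glo addition.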
# [35] = qHTS assay for small molecule antagonists of the retinoid-related orphan receptor gamma (ROR-gamma) signaling pathway - cell viability counter screen (AID 720652; active means well fitted curve in the direction sought with a large enough effect in the repeat runs; an effect the other way counts as inactive or inconclusive;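 further: CHO reporter cells with doxycycline-induced ROR-gamma expression; series mostly up to about 92 µM; compound exposure lasted 16 hr before ATP read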)
# Method in brief: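 ATP-based viability readout in the ROR-gamma reporter CHO cells after 16 hr compound exposure under doxycycline induction.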
# [36] = qHTS assay for small molecule agonists of the antioxidant response element (ARE) signaling pathway measured by Nrf2-dependant transcriptional activity - cell viability counter screen (AID 720653; active means well fitted curve in the direction sought with a large enough effect in the repeat runs; an effect the other way counts as inactive or inconclusive); details: ARE-bla HepG2 viability, CellTiter-Glo ATP luminescence, 16 h; stronger effect = lower value
# Method in brief: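 ARE-bla HepG2 cells treated with compounds for 16 h at 37C; this counter screen measures viability as intracellular ATP by CellTiter-Glo luminescence after 30 min at room temperature.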
# [37] = qHTS assay for cell viability of HEK293 cells (AID 743288); details: ATP luminescence (CellTiter-Glo), 18 h, stronger effect = lower value; further: nearly all actives have a fitted effect of over 50% in size
# Method in brief: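 Quantitative high-throughput screen: compounds were pinned onto parental HEK293 cells (2,000 per well) after a minimum 5 h settling at 37 C, incubated 18 h at 37 C, and intracellular ATP measured by luciferase luminescence.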
# [38] = qHTS assay for cell viability of the p53RE-bla HCT-116 cell line (AID 743292); further: nearly all actives have a fitted effect of over 55% in size
# Method in brief: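 CellSensor p53RE-bla HCT-116 cells (4,000/well) pre-incubated 5 h at 37 C, then exposed to compounds in DMSO for 16 h at 37 C. Viability read as ATP content by CellTiter-Glo luminescence after 30 min at room temperature.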
# [39] = qHTS assay for small molecule activators of the human pregnane X receptor (PXR) signaling pathway (AID 720659; call rule not given here)
structure (smiles),measurement,setting,value
O=[N+]([O-])c1ccc(O)c([N+](=O)[O-])c1,Potency,[1],inactive
same,Potency,[2],inactive
same,Potency,[3],inactive
same,Potency,[4],inactive
same,Potency,[5],inactive
same,Potency,[6],inactive
same,Potency,[7],inactive
same,Potency,[8],inactive
same,Potency,[9],inactive
same,Potency,[10],inactive
same,Potency,[11],inactive
same,Potency,[12],inactive
same,Potency,[13],inactive
same,Potency,[14],inactive
same,Potency,[15],inactive
same,Potency,[16],inactive
same,Potency,[17],inactive
same,outcome,[18],inactive
same,outcome,[19],inactive
same,Potency,[20],inactive
same,max response,[21],-6.65%
same,outcome,[22],inactive
same,max response,[23],-0.361%
same,max response,[24],9.93% (inactive)
same,Potency,[25],inactive
same,Potency,[26],66.8 µM (active)
same,activation,[27],9.63% (inactive)
same,activation,[28],3.32% (inactive)
same,Potency,[29],37.6 µM (active)
same,outcome,[30],inactive
same,Potency,[31],inactive
same,activation,[32],0.436% (inactive)
same,Potency,[33],6.68 µM (active)
same,Potency,[34],inactive
same,Potency,[35],inactive
same,max response,[36],-10% (inactive)
same,max response,[37],-1.57% (inactive)
same,Potency,[38],inactive
same,outcome,[39],inactive
